The results in this text go back to the OligoGym collection.
Note: reference of the scale not given here.

For the first experiment, the target named is SIRPD. Briefly: pooled miR-30 sensor sort-seq; sequence = guide strand. Conditions: shRNA.
The sequence TTTGTTATTTACTTGTACGTTC had a sensor-assay potency score (higher = more potent) of 0.326.
For the sequence AAATTGTAGATTAATTTCCGGT, the sensor-assay potency score (higher = more potent) was -0.422.
For the sequence TTGAACCACAAGACAGGTCCAT, the sensor-assay potency score (higher = more potent) is -0.0742.
The same measure, in the same setting: the figure for TTGGATTCTGCTCAGTAACAAA is -1.61; for TGAACCACAAGACAGGTCCATT it is -1.29.

Another experiment addresses SIRT4. The experiment is described as above. To be noted: shRNA.
As for TTTTGCTGACCTGAAAGTCAAC, the sensor-assay potency score (higher = more potent) was -1.46.
Turning to ATGTTCAGTATTGCAATCGGGA, the sensor-assay potency score (higher = more potent) is -1.33.
Take TTTTTCTGACCTGTAGTCTGGT: the sensor-assay potency score (higher = more potent) worked out at 0.35.
For the sequence TTGAACGCAGGTTGGGACCTGA, the sensor-assay potency score (higher = more potent) was 0.0552.
Regarding TGTAACTCTTTGACCTTCTCAG, the sensor-assay potency score (higher = more potent) was found to be 0.0606.
Consider TATTGCAATCGGGAGCTTCTTC, for which the sensor-assay potency score (higher = more potent) is -0.488.
Consider TTTCTGACCTGTAGTCTGGTAT, for which the sensor-assay potency score (higher = more potent) was -0.224.
As to TTCTTTTACACGCTTGTGCACA, the sensor-assay potency score (higher = more potent) is -0.806.
Still for that read-out and setting: in the case of TTTTCTGACCTGTAGTCTGGTA it was -0.377; in that of ATACCTGCAAGGATGATCCCAC, 0.445; in that of TTGTGCACAAAATCAACCTTGT, 0.469.

A further experiment addresses SIRT7. Described as above. Conditions: shRNA.
For TCCGTCACATCGAACACCCGCA, the sensor-assay potency score (higher = more potent) was -0.639.
Still for that read-out and setting: in the case of ATGACGTCATCACACTTCCCAT it was -1.31.
In the case of TGGGTACTTCTTTAGAACCTTC, the sensor-assay potency score (higher = more potent) was -0.762.
The same measure, in the same setting: the figure for TTCTGCACAGCGACTTCCGACT is -1.07; for TTCAATGTACATGTTCCCGTGG it is 0.307.
Consider TTGGTCATGCACCAGAGGCGTG, for which the sensor-assay potency score (higher = more potent) was -1.42.
TTCTTTAGAACCTTCAGGCTGG showed a sensor-assay potency score (higher = more potent) of 0.828.
TTCTGAAGCAGTGTCCACACTC: the sensor-assay potency score (higher = more potent) is -0.449.
Take TGAAGCAGTGTCCACACTCCAT: the sensor-assay potency score (higher = more potent) is -1.07.
With TAACGCTTCTCCCTTTCTGAAG, the sensor-assay potency score (higher = more potent) was -1.56.
Consider TAGACGACCAAGTATTTGGCGT, for which the sensor-assay potency score (higher = more potent) is -0.403.
As for TTCTTCACCAGCACGCAGGGGA, the sensor-assay potency score (higher = more potent) was -0.0799.

The target in another experiment is SIX1. Described as above. To be noted: shRNA.
TTCTTGTGCAGGTGGTCGCAGG: the sensor-assay potency score (higher = more potent) was -1.02.
Turning to TTGAGTACGCTCTCGTTCTTGT, the sensor-assay potency score (higher = more potent) is -0.00831.
For the sequence TTCTCCTTGAAGCAGTAGCTGG, the sensor-assay potency score (higher = more potent) was -1.4.
Regarding TTTATGCGCAAACAACTCCAGA, the sensor-assay potency score (higher = more potent) was -1.43.
Sequence TTAAGCTTGAGATCGCTGTTGG came in with a sensor-assay potency score (higher = more potent) of 0.117.
In the case of TTGTTTTCGGTGTTCTCCCTTT, the sensor-assay potency score (higher = more potent) is -0.196.
On the same count and under the same terms, in the case of TTCTATTTACAAGTGTCCCTAG it was 0.0217.
For TTTCTATTTACAAGTGTCCCTA, the sensor-assay potency score (higher = more potent) was -0.676.
AACAACTCCAGAAACAAGCTGC: the sensor-assay potency score (higher = more potent) was -0.198.
On to TTCTGAGCTGGACATGAGCGGC, for which the sensor-assay potency score (higher = more potent) was -1.35.
Consider TACAAGTGTCCCTAGTCGCTGC, for which the sensor-assay potency score (higher = more potent) was 0.379.
As for ATATTTGTGAAAGTCCACCATT, the sensor-assay potency score (higher = more potent) is -0.953.
